Bioassay records (PubChem BioAssay)
CBFb-RUNX1 inh – blocks binding between human CBF-beta and RUNX1; Q01196+Q13951; AlphaScreen CBFb-His/RUNX1-biotin binding, biochemical; Potency, µM (series often up to 59.8 µM), without a hit: top-dose activity, negative = inhibition, actives largely listed as inhibitors; 230,000 tested, under 10 active; note: % of control where 0% means no effect
Target sequence (Q01196 whole entry, looked up): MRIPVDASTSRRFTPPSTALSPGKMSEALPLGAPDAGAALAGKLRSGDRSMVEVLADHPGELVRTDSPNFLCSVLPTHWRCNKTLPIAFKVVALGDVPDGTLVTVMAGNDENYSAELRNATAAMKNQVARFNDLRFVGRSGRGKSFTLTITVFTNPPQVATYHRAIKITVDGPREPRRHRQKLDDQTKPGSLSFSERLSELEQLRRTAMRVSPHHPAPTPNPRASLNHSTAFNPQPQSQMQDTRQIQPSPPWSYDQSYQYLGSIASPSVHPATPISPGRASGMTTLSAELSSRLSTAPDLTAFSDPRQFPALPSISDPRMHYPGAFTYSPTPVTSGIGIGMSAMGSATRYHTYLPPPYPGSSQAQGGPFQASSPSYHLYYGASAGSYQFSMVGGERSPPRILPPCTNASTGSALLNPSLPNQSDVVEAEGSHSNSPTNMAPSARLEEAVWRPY
Target sequence (Q13951 whole entry, looked up): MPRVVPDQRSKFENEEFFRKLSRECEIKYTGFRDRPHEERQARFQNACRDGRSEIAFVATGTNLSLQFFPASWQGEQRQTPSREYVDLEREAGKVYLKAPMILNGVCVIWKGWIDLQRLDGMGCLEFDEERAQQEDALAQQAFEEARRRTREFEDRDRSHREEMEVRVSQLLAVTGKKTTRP
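CBFb-His/RUNX1-biotin, 30 nM each, preincubated 20 min RT; compound 15 min RT; Ni + streptavidin beads 50 ng each, 90 min RT; AlphaScreen read.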
HPGD inh – blocks human HPGD enzyme activity. P15428. purified HPGD, NADH fluorescence kinetic, PGE2 substrate. Potency, µM, without a hit: at the top dose activity change, negative = inhibition, hits mostly inhibitors. 150,000 tested, 4.3% active; active = well fitted inhibition curve with a large enough effect, not every such curve was filed as active; inconclusive = small, poorly fitted or top-dose-only effect, or another doubt; inactive = no such curve, though single readings can be large or run the other way; note: potency is the fitted concentration of half-maximal effect; % is set by controls: 0 for no effect and ±100 for the full control effect
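NADH formation kinetics: reaction with 30 uM PGE2 and 1 mM NAD+ (final), 20 nM enzyme, Tris-HCl pH 8 with Tween 20, after 15 min compound preincubation at room temperature. Fluorescence change, last versus first of five reads.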
HTT ATP protect – protects HTT-Q103 PC12 cells, measured by ATP; PC12 HTT-Q103 induced, cytoprotection, ATP luminescence, 40 h; Potency, µM (titrated, usually from 56.4 µM), inactives show cytoprotection (ATP increase), hits mostly activators; 230,000 tested, 0.14% active; AID 1471; note: potency is the fitted concentration of half-maximal effect; % of control where 0% means no effect; nearly all actives have a fitted effect of over 45% in size
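Readout: ATPlite luminescence (ATP level). Model: stable PC12, inducible Htt exon1 Q103-GFP. Inducer: tebufenozide, 100 nM final. Compounds: dose series. No G418 in medium.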
PNC assembly inh – inhibitors of perinucleolar compartment assembly | PC3M PTB-GFP, PNC prevalence imaging, 16 h; hits give low values | activity change (PNC), negative = inhibition, % at 10 µM | 140,000 tested, 3.1% active;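 active = readout at or below -70, meaning at least 70% loss of cells showing the perinucleolar compartment, a nuclear body marking cancer cells; inconclusive = readout between -30 and a set limit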;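 note: plate controls were DMSO wells for no effect and camptothecin positive control wells for full effect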
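Compounds are pinned in duplicate onto adhered PC3M cells stably expressing GFP-tagged PTB and incubated 16 h at 37 C. Cells are then fixed, nuclei stained with Hoechst, and PNC-positive cells counted.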
ALDH1A1 block – blocks purified human ALDH1A1 activity; Potency, µM (titrated, usually from 75.3 µM), for inactives: top-dose activity, negative = inhibition, usual class: inhibitors; 220,000 tested, 7.3% active; Purified ALDH1A1, NADH fluorescence, propionaldehyde substrate; active = well fitted inhibition curve with a large enough effect, not every such curve was filed as active; inconclusive = small, poorly fitted or top-dose-only effect, or another doubt; inactive = no such curve, though single readings can be large or run the other way;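 note: potency is the fitted concentration of half-maximal effect; plate controls were no enzyme wells and a reference inhibitor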
HttQ103 aggreg – inhibitors of mutant huntingtin aggregate formation in PC12 cells; PC12 HttQ103-GFP aggregates, Acumen cytometry, 40 h; Potency, µM (series often up to 46.1 µM), for the others: at the top dose activity change, negative = inhibition, actives largely listed as inhibitors; 220,000 tested, 1.1% active; AID 1688; note: potency is the fitted concentration of half-maximal effect; % is set by controls: 0 for no effect and ±100 for the full control effect; nearly all actives have a fitted effect of over 60% in size
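Quantitative HTS on tebufenozide-induced (100 nM) PC12 cells stably expressing polyQ103 Huntingtin exon 1–GFP. Reduction of bright GFP aggregates, detected by laser scanning cytometry after lysis, identified actives across the titration.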
* hit, by the source's call; i = inactive; ? = inconclusive; . = no result given; [ ] = remark or other dose. In the library only some 11% were active in any assay of this set; here they are far more common. Unless noted, calls come from the whole dose curve; as a rule, active = well fitted curve in the direction sought with a large enough effect; inconclusive = small, poorly fitted or top-dose-only effect, or another doubt; inactive = no such curve, though single readings can be large; an effect the other way counts as inactive or inconclusive.

SMILES | CBFb-RUNX1 inh | HPGD inh | HTT ATP protect | PNC assembly inh | ALDH1A1 block | HttQ103 aggreg
CCOC(=O)c1ccc(-n2c(C)nc3c(cnn3-c3ccccc3Cl)c2=O)cc1 | -1% | -3% | 25%[10 µM] | -113* | ? | -15%
O=C(O)/C=C\C(=O)Nc1ccccc1C(=O)N1CCN(c2ccc(Cl)cc2)CC1 | 2% | -2% | 5% | -25 | 4% | 1%
CCOc1ccccc1C1C2C(=O)N(c3ccccc3)C(=O)C2ON1c1ccccc1 (configuration not stated) | 6% | -18% | -3% | 20 | 22µM* | 0%
CCOC(=O)CN1C(=O)C(O)(c2c(C)[nH]c3ccccc23)c2ccccc21 (configuration not stated) | -6% | -7% | -4% | -15 | 0.28µM* | -10%
O=C(CNc1cccc(Cl)c1)NNC(=S)NCc1ccccc1 | -4% | . | -2%[10 µM] | . | 0% | 1%[9.22 µM]
CNC(=O)C1=C(C)n2c(nc3ccccc32)NC1c1ccc(OC)cc1 (configuration not stated) | 3% | -4% | . | -114* | -2% | -13%
CCN(C(=O)COC(=O)/C=C/c1ccc(S(=O)(=O)N2CCc3ccccc32)cc1)C1CCS(=O)(=O)C1 (configuration not stated) | -7% | . | ? | . | 5µM* | ?
NC(=O)CSc1nc2scc(-c3ccco3)c2c(=O)n1-c1ccccc1 | -27% | -15% | 10% | -27 | 3.5µM* | 2%
O=C(NC(Cc1ccccc1)c1ccc2c(c1)OCCCO2)c1ccc(F)cc1 (configuration not stated) | 18% | -16% | -28% | -17 | ? | ?
CCOC(=O)c1sc(NC(=O)CSc2nc3c(c(=O)n2-c2ccc(C)cc2)SCC3)c(C(=O)OCC)c1C | 15%[2.36 µM] | -29% | . | 7 | 9.5µM* | -2%
CCOC(=O)c1c(NC(=O)COC)sc(C(C)=O)c1C | 7% | ? | -1%[1.9 µM] | -6 | -3% | 6%
COc1ccccc1NC(=O)Cn1c(O)c(N=NC(=O)c2ccccc2O)c2ccccc21 | -27% | . | -82% | . | 1.6µM* | -6%
C=CCNC(=S)NNC(=O)c1ccccc1 | 8% | 2% | 4%[10 µM] | ? | -3% | -8%
O=C(Nc1ccccc1)C1=C[C@@H](C2CCCCC2)C[C@@H](OCc2ccc(CO)cc2)O1 | 11% | . | 16%[10 µM] | . | 4.5µM* | -7%[9.22 µM]
Cc1ccc(NC(=O)CNC(=O)c2ccccc2F)cc1Cl | -5% | -6% | -4%[10 µM] | ? | 4% | 7%
CCSc1ccccc1C(=O)Nc1nncs1 | -7% | ? | -3%[10 µM] | 57 | ? | -8%
Cc1cccc(NC(=O)CSC2=NN3CCCC(=O)N=C3S2)c1C | ? | . | 8%[10 µM] | . | 32µM* | 16%[9.22 µM]
Cc1cccc(-n2ncc3c(NCc4ccccc4)ncnc32)c1 | 18% | ? | -41% | ? | ? | -25%
O=C(COc1ccccc1F)NCC(c1ccco1)N1CCCC1 (configuration not stated) | 3% | . | 22%[10 µM] | . | 1% | -10%
COc1ccccc1C(=O)NNC(=O)c1ccccc1[N+](=O)[O-] | 8% | -3% | 5%[10 µM] | ? | 12% | -20%
Cc1ccc(S(=O)(=O)N(C)C)cc1NC(=O)CCc1c[nH]c2ccccc12 | 7% | . | -31% | . | 4.5µM* | 6%
Cc1ccc2[nH]c3c(c2c1)CN(C(=O)CN1CCN(c2ccccc2F)CC1)CC3 | 4% | -14% | -4%[0.074 µM] | 10 | 8.9µM* | 3%
[O-][n+]1onc2c1CCc1c-2nn(-c2ccccc2Cl)[n+]1[O-] | -3% | -9% | -62% | -29 | ? | 11µM*
COc1ccc(N2CCC(CNS(=O)(=O)c3cccc(C(F)(F)F)c3)C2)cc1 (configuration not stated) | ? | -19% | 6%[10 µM] | 8 | 8.9µM* | -30%
CCOC(=O)c1c(NC(=O)c2cccc(N3C(=O)CCC3=O)c2)sc(C)c1C | 4% | -29% | -7% | 30 | i | 0%
SMILES | CBFb-RUNX1 inh | HPGD inh | HTT ATP protect | PNC assembly inh | ALDH1A1 block | HttQ103 aggreg
Cc1ccc(NC(=S)NNC(=O)C2CC2c2ccc(C)cc2)cc1 (configuration not stated) | -10% | -18% | 31%[10 µM] | -100* | ? | 15%[9.22 µM]
Cc1ccc(-c2nc(NCc3ccco3)c3ccccc3n2)cc1 | 15% | -4% | . | -20 | -13% | ?
CCOC(=O)C1CCN(Cc2ccc(F)c(F)c2)CC1 | 0% | -3% | 2% | -101* | ? | -8%
O=C(Nc1cccc(Cl)c1)N1CCN2C(=O)c3ccccc3C12c1ccccc1 (configuration not stated) | -8% | -16% | -51% | 17 | 1% | ?
CNC(=S)N/N=C1\C(=O)c2cccc3cccc1c23 | -9% | -16% | -21% | -11 | ? | ?
Cc1ccccc1OC(=O)n1c(=S)oc2cc(Cl)ccc21 | 11% | ? | -17% | -15 | 7.1µM* | ?
O=c1c2ccccc2nc(-c2ccccc2)n1CCN1CCOCC1 | 7% | -3% | -10% | -10 | 13µM* | 15%
CC(C)c1ccc(/C=C/C(=O)n2nnc3ccccc32)cc1 | 6% | -23% | -16% | -19 | 4% | 32%
CC(C)(C)NC(=O)c1cccc(NC(=O)c2ccco2)c1 | -4% | -10% | 20%[10 µM] | -100* | 6% | 0%
COC(=O)[C@@]1(Cc2ccccc2)[C@H]2c3cc(C(=O)N4CCCC4)n(Cc4ccccc4)c3C[C@H]2CN1C(=O)c1ccccc1 | -5% | -13% | -54% | . | -9% | .
O=C(Nc1nnc(-c2ccncc2)s1)C1CCCO1 (configuration not stated) | 13% | ? | -7%[10 µM] | ? | ? | 3%
Cn1cccc1/C=N/NC(=O)c1ccn[nH]1 | -5% | -5% | -3%[10 µM] | -119* | 3% | 5%
CCOc1ccc2ncc(C(=O)c3ccc(OC)cc3)c(N3CCN(CC)CC3)c2c1 | -20% | . | -34% | . | 0.71µM* | -16%
O=C(c1ccc(N2CCN(S(=O)(=O)c3ccccc3)CC2)c([N+](=O)[O-])c1)N1CCOCC1 | -3% | -1% | -4%[10 µM] | 73 | -2% | -4%
O=C(COc1ccccc1)Nc1cccc(-c2nc3cc4ccccc4cc3[nH]2)c1 | 25% | ? | -106% | -12 | ? | ?
O=C(COc1ncnc2ccccc12)Nc1cc([N+](=O)[O-])ccc1F | -6% | . | 17%[10 µM] | . | . | -1%[9.22 µM]
Cc1ccc(N2C(=O)CC(Sc3nc4ccccc4o3)C2=O)cc1Cl (configuration not stated) | -2% | ? | -123% | 39 | 1.4µM* | ?
O=[N+]([O-])c1cnc(Sc2ccncn2)s1 | 4% | . | -98%[10 µM] | . | 3.2µM* | ?
COc1ccc(-c2ccc(C(C)=O)cc2)cc1C1C2C=CCC(C)C2C(=O)N1Cc1ccccc1 (configuration not stated) | 6% | . | . | . | . | .
Cc1ccc(C(=O)NC(=C(Cl)Cl)S(=O)(=O)c2ccc(C)cc2)cc1 | -4% | -17% | -16%[10 µM] | ? | ? | ?
CC(=O)Nc1ccc(NC(=O)CSc2ccc([N+](=O)[O-])cn2)cc1 | 3% | . | 10%[10 µM] | . | . | 9%[9.22 µM]
